Shown is part of a subset that was picked to be rich in hits.
IDE exosite FP: exo-site inhibitors of human IDE, primary screen, biochemical, fluorescence anisotropy, probe displacement. purified IDE, FL-6b probe fluorescence polarization; hits give low values. actives 6.3% (n = 17,000). z-score at 20 µM. Insulin-degrading enzyme (Homo sapiens), P14735. AID 1259349, 2017;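 active = z-score of -3 or lower, meaning strong loss of probe binding signal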;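 also: His-tagged human IDE residues 42-1019 made in E. coli with 30 nM FL-6b probe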
* hit, by the source's call.

SMILES | IDE exosite FP
O=C(c1ccc(F)cc1)N1CC(=O)N2[C@H](CO)[C@H](c3ccc(C#CC4CCCCC4)cc3)[C@@H]2C1 | 4.2
CN(C)CC#Cc1ccc([C@H]2[C@@H](CO)N3CCCCN(CC4CCOCC4)C[C@H]23)cc1 | 1.6
COCC(=O)N1CC(=O)N2[C@H](CO)[C@H](c3ccc(C#Cc4cccc(OC)c4)cc3)[C@H]2C1 | -6.6*
O=C(c1ccncc1)N1CC(=O)N2[C@@H](CO)[C@H](c3ccc(-c4cccnc4)cc3)[C@@H]2C1 | 1.2
C/C=C/c1ccc([C@@H]2[C@@H](CO)N(C(=O)CC)[C@@H]2CNC(=O)CC)cc1 | 0.66
CCC(=O)Nc1ccc2c(c1)OC[C@@H](C)N(Cc1ccccc1)C[C@H](C)[C@H](OC)CN(C)C2=O | 1.6
COc1cccc(C(=O)Nc2ccc3c(c2)C(=O)N(C)[C@H]2CC[C@@H](CC(=O)NCc4ccc(F)cc4)O[C@H]2CO3)c1 | -2.9
O=S(=O)(c1cccs1)N1CCCCN2[C@H](CO)[C@H](c3ccc(Br)cc3)[C@H]2C1 | 2.6
Cc1ccc(S(=O)(=O)Nc2ccc3c(c2)C(=O)N(C)[C@@H]2CC[C@H](CC(=O)NCCc4ccncc4)O[C@H]2CO3)cc1 | -0.62
CN(C)C(=O)c1cccc(-c2ccc([C@@H]3[C@@H](C#N)N(C(=O)C4CCC4)[C@H]3CO)cc2)c1 | -0.093
COc1cccc(NC(=O)N2CC(=O)N3[C@@H](CO)[C@H](c4ccc(C5=CCCC5)cc4)[C@@H]3C2)c1 | 3.1
O=C(C1CC1)N1CC(=O)N2[C@H](CO)[C@@H](c3ccc(Br)cc3)[C@H]2C1 | 0.1
COCC(=O)N1CCCCN2[C@@H](CO)[C@H](c3ccc(-c4cccc(C)c4)cc3)[C@@H]2C1 | -3.1*
COCC#Cc1ccc([C@H]2[C@@H](CO)N3CCCCN(S(=O)(=O)c4ccccc4C)C[C@@H]23)cc1 | 4.1
O=C(C[C@@H]1C[C@@H]2c3cc(NC(=O)CC4CC4)ccc3O[C@@H]2[C@@H](CO)O1)NCC1CC1 | 0.84
Cn1cnc(S(=O)(=O)N2CCCCN3[C@H](C2)[C@H](c2ccc(-c4ccccc4)cc2)[C@@H]3CO)c1 | 1.7
C[C@@H]1CN([C@H](C)CO)C(=O)c2cc(NC(=O)C3CCCCC3)ccc2O[C@H]1CN(C)Cc1ccc2c(c1)OCO2 | 1
O=C(Cc1ccccn1)N1CC(=O)N2[C@H](CO)[C@@H](c3ccc(-c4ccccc4)cc3)[C@H]2C1 | -0.4
CC=Cc1ccc2n(c1=O)C[C@H]1[C@H](CO)[C@@H](C(=O)NCC(F)(F)F)N(C(=O)c3cccnc3)[C@@H]21 (mixture of isomers) | -0.33
O=C(Cc1cccnc1)N1CC(=O)N2[C@H](C1)[C@@H](c1ccc(C#CC3CC3)cc1)[C@@H]2CO | -0.42
O=C(CC1CC1)N1CC(=O)N2[C@H](CO)[C@@H](c3ccc(C#Cc4ccc(F)cc4)cc3)[C@H]2C1 | 0.27
CN(C)C(=O)c1ccc(-c2ccc(C3[C@@H]4CN(S(=O)(=O)Cc5ccccc5)C[C@H]3N4)cc2)cc1 (some centres not stated) | -4.2*
C[C@@H]1CCCCO[C@@H](CN(C)S(C)(=O)=O)[C@H](C)CN([C@@H](C)CO)C(=O)c2cc(NC(=O)NC3CCCCC3)ccc2O1 | 0.11
O=C(c1ccc(F)cc1)N1CCCCN2[C@@H](CO)[C@@H](c3ccc(/C=C/c4ccccc4)cc3)[C@@H]2C1 | -0.79
COc1cccc(NC(=O)N2C[C@H](O)COC[C@H]3O[C@@H](CC(=O)N(C)C)CC[C@@H]32)c1 | -1.1
SMILES | IDE exosite FP
O=C(C[C@@H]1CC[C@@H]2[C@H](COC[C@@H](O)CN2Cc2cc(F)ccc2F)O1)NCc1ccc(Oc2ccccc2)cc1 | 0.21
COc1ccc(-c2ccc([C@@H]3[C@H]4CN(C(=O)C5CCC5)CC(=O)N4[C@H]3CO)cc2)cc1 | 3.1
CCC(=O)N1CC(=O)N2[C@H](CO)[C@H](c3ccc(-c4ccncc4)cc3)[C@@H]2C1 | 1.1
O=C(Nc1ccccc1F)N1CC(=O)N2[C@@H](CO)[C@@H](c3ccc(C#Cc4ccccc4)cc3)[C@@H]2C1 | -5.8*
C[C@@H](O)C#Cc1ccc([C@@H]2[C@H](CO)N3CCCCN(C(=O)c4ccc(F)cc4)C[C@@H]23)cc1 | -0.27
OC[C@@H]1[C@H](c2ccc(-c3ccccc3F)cc2)[C@@H]2CN(Cc3cccnc3)CCCCN12 | -1.2
CCCNC(=O)N1CC2(CCN(Cc3cccc(OC)c3)CC2)c2c(n(C)c3cc(OC)ccc23)[C@@H]1CO | -0.7
Cc1ccc(-c2ccc([C@H]3[C@@H](CO)N4C(=O)CN(C(=O)Nc5cccc(F)c5)C[C@H]34)cc2)cc1 | 2.8
C[C@@H]1CC=CC[C@@H](c2ccc3c(c2)OCO3)NC(=O)[C@H](C)N(C)C(=O)c2ccccc2O1 (mixture of isomers) | -0.11
O=C(C1CCOCC1)N1CC(=O)N2[C@H](CO)[C@@H](c3ccc(C#Cc4cccc(F)c4)cc3)[C@@H]2C1 | -10*
CC(=O)N(C)C[C@H]1[C@@H](c2ccc(C#CC(C)C)cc2)[C@@H](CO)N1C(=O)C1CCC1 | 1.6
CCc1csc(N2[C@H](C#N)[C@H](c3ccccc3C3=CCCC3)[C@H]2CO)n1 | 1
Cc1ccccc1NC(=O)C[C@H]1CC[C@H]2[C@@H](COc3ccc(NC(=O)NC(C)C)cc3C(=O)N2C)O1 | -1.2
COc1ccc(-c2ccc([C@H]3[C@@H](C#N)N(C(=O)NC(C)C)[C@@H]3CO)cc2)cc1 | -1.3
CCCC#Cc1ccc([C@H]2[C@@H](CO)N3C(=O)CN(C(=O)c4ccccc4)C[C@H]23)cc1 | 2.1
O=C(C1CCCCC1)N1CC(=O)N2[C@H](CO)[C@@H](c3ccc(C#CCc4ccccc4)cc3)[C@@H]2C1 | -2.7
COCC(=O)N1CCCCN2[C@H](CO)[C@@H](c3ccc(-c4cccc(C)c4)cc3)[C@@H]2C1 | -5.3*
COc1ccc(C#Cc2ccc3c(c2)[C@H]2[C@H](CCN2S(=O)(=O)c2ccccc2C)[C@H](CO)N3C)cc1 | 0.14
Cc1ccccc1-c1ccc([C@H]2[C@H](CO)N3C(=O)CN(C(=O)c4ccncc4)C[C@@H]23)cc1 | -7.4*
CN(C)CC(=O)N1[C@H](CO)[C@@H](c2ccc(C#CC3CC3)cc2)[C@@H]1C#N | 2.5
Cc1cccc(-c2ccc([C@@H]3[C@@H](CO)N4CCCCN(S(=O)(=O)c5ccccc5F)C[C@H]34)cc2)c1 | 0.5
COCC(=O)N1CCCCN2[C@@H](CO)[C@H](c3ccc(-c4ccccc4)cc3)[C@@H]2C1 | 0.00094
O=C(CC1CC1)N1CC(=O)N2[C@H](CO)[C@H](c3ccc(-c4cccnc4)cc3)[C@@H]2C1 | 0.24
CCS(=O)(=O)N1CCCCN2[C@@H](CO)[C@@H](c3ccc(C#CC(C)(C)O)cc3)[C@@H]2C1 | -0.084
O=C(Nc1ccccc1)N1CC(=O)N2[C@H](C1)[C@@H](c1ccc(-c3ccc(F)cc3)cc1)[C@@H]2CO | -0.87
O=C(NC1CCCCC1)N1CC(=O)N2[C@H](CO)[C@H](c3ccc(-c4cccc(F)c4)cc3)[C@H]2C1 | -13*
CC(C)C#Cc1ccc([C@@H]2[C@@H](CO)N(C(=O)C3CC3)[C@H]2C#N)cc1 | -1.5
O=C(Nc1cccc(F)c1)N1[C@@H]2CNC[C@H]1C2c1ccc(-c2cncnc2)cc1 (some centres not stated) | -2.7
O=C(c1ccccn1)N1CC(=O)N2[C@@H](CO)[C@H](c3ccc(C#Cc4ccccc4)cc3)[C@@H]2C1 | -9.7*
CCC(=O)N1CCCCN2[C@@H](CO)[C@H](c3ccc(C#Cc4ccccc4F)cc3)[C@@H]2C1 | -3.9*

Screens (PubChem)
